# Test system: EPHB1
# Conditions: concentration: 1 μM, replicates: in singlicate; n = 1
# 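Note: KINOMEscan kinase panel screen.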
row,Structure (SMILES),%Inh [%]
1,Cc1ccc(C(=O)Nc2ccc(Nc3ccnc4cc(-c5nccs5)ccc34)cc2O)cc1.Cl [GW494702],11
2,CC(C)c1nc(-c2cccc(NS(=O)(=O)c3c(F)cccc3F)c2F)c(-c2ccnc(Nc3ccc(N4CCOCC4)nc3)n2)s1 [GSK2008607],40
3,Cl.c1ccc(-c2ccc3c(Nc4ccc5[nH]ccc5c4)ccnc3c2)nc1 [GW440138],11
4,Nc1ncc(-c2cccnc2)c2scc(-c3ccc4c(c3)CCN4C(=O)Cc3ccccc3)c12 [GSK683281],21
5,COc1cc(Nc2nccc(-c3c(-c4cccc(NC(=O)c5c(F)cccc5F)c4)nn4ccccc34)n2)cc(OC)c1OC [GSK323521],14
6,CCc1ccc(-c2ccc3c(c2)-c2c(cnn2C)S(=O)(=O)N3C)cc1,0
7,COC(=O)Nc1nc2cc(Oc3ccc(NC(=O)Nc4cc(C(F)(F)F)ccc4F)cn3)ccc2[nH]1.Cl.Cl [GW681170],63
8,Cc1occc1-c1ncc(OC[C@@H](N)Cc2c[nH]c3ccccc23)cc1-c1ccc2[nH]nc(C)c2c1.O=C(O)C(F)(F)F [GSK682037],10
9,O=C(Nc1cccc(Oc2ccc3nc(NC(=O)C4CC4)cn3n2)c1)c1ccccc1C(F)(F)F,6
10,CSc1cccc2c(-c3ccncn3)c(-c3ccc(F)cc3)nn12 [GW514786],15
11,COc1cc(Nc2ncc3c(C)nc(-c4cc5ccccc5[nH]4)n3n2)cc(OC)c1OC [GW869516],58
12,O=C(Nc1cccc(-c2nn3ccccc3c2-c2ccnc(Nc3cccc(C(F)(F)F)c3)n2)c1)c1c(F)cccc1F [GSK292658],2
13,CNC(=O)c1ccccc1Nc1nc(Nc2ccc(N3CCOCC3)cc2)ncc1Cl.Cl [GSK1576028],71
14,Cl.c1ccc(-c2ccc3c(Nc4ccc5[nH]ncc5c4)ccnc3c2)nc1 [GW440137],13
15,Cl.Cl.NCC(NC(=O)c1cc(-c2ccccc2)c(-c2ccnc3[nH]ccc23)s1)c1ccccc1 (stereo not shown) [GSK1321561],16
16,COc1cc2c(cc1OCCN1CCNCC1)ncc1c3ccc(C#N)cc3[nH]c21,0

row,Structure (SMILES),%Inh [%]
1,CCn1c(-c2nonc2N)nc2c(C#CC(C)(C)O)ncc(OCCCCN)c21.O=C(O)C(F)(F)F.O=C(O)C(F)(F)F [GSK507274],0
2,COc1cc(Nc2nccc(-c3c(-c4cccc(NC(=O)c5c(F)cccc5F)c4)nn4ncccc34)n2)cc(OC)c1OC [GSK327238],35
3,COc1cc(Nc2nccc(N3CCC(NC(=O)Nc4cccc(C(C)=O)c4)C3)n2)cc(OC)c1OC (stereo not shown) [GSK1379753],18
4,CN(C)S(=O)(=O)c1cc(-c2ccc3nccc(-c4cccc(S(N)(=O)=O)c4)c3c2)cnc1N [GSK1669921],31
5,COCCOCCOc1cc2ncc3c4ccc(C#N)cc4[nH]c3c2cc1OC,6
6,Nc1n[nH]c2cnc(-c3ccccc3)cc12 [SB-642124],19
7,CN1CCN(CCCNc2nccc(-c3c(-c4ccc(F)cc4)nn4cc(C(F)(F)F)ccc34)n2)CC1 [GW621581],13
8,Nc1ncnc2c1nc(-c1ccccc1)n2-c1ccccc1 [SKF-97293],15
9,Cl.NC(=O)c1cccc(Nc2nccc(Nc3ccc(Oc4c(Cl)cccc4Cl)c(Cl)c3)n2)c1 [GW659009],93.5
10,Cc1ccc(F)c(C(=O)Nc2cccc(-c3nn4ccccc4c3-c3ccnc(Nc4cccc(F)c4)n3)c2)c1F [GSK361061],40
11,COc1cccc(-c2ccc3c(NC(=O)C4CC4)n[nH]c3n2)c1 [SB-710903],0
12,CC(=O)N1CCN(c2ccc(Nc3nccc(-c4sc(C(C)C)nc4-c4cccc(NS(=O)(=O)c5cccc(Cl)c5)c4)n3)cn2)CC1 [GSK1660437],21
13,C[C@@H]1CC[C@@H](C(=O)Nc2ccccc2)CN1c1cc(-c2ccc3c(N)n[nH]c3c2)nc(N)n1 [GSK2286062],5
14,Clc1ccc(-c2nn3ncccc3c2-c2ccnc(Nc3ccc4c(c3)OCCO4)n2)cc1 [GW829116],18
15,Cc1ccc(C(=O)N2CC[C@@H](O)C2)cc1-n1c(C)cc(OCc2ccc(F)cc2F)c(Br)c1=O,84

# Source: PMC5540273 (PLoS ONE, 2017)
